Screening data (PubChem BioAssay)
GPR151 activ: activates the human receptor GPR151; Q8TDV0; activation, % at 11.2 µM; actives 1% (n = 650,000); PathHunter beta-arrestin GPR151 cells, luminescence; in the data active means activation above about 4.9%;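 further: 0% = median of compound wells and 100% = cells with positive control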
TEAD-YAP block: TEAD-YAP interaction inhibition. actives 1.4% (n = 640,000). HEK-TIYL cells, TEAD-Gal4/YAP UAS-luciferase luminescence. inhibition, % at 9.12 µM; in the data active means inhibition above about 32%;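 further: 0% = median of test compound wells and 100% = reference inhibitor wells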
MITF primary: blocks human microphthalmia-associated transcription factor | O75030 | AlphaScreen MITF homodimerization, bead proximity signal | inhibition, % at 2.6 µM | actives 0.91% (n = 650,000) | AID 1259374; in the data active means inhibition above about 50%;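 further: 0% = vehicle wells with protein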
FBW7 activator: human FBW7 E3 ligase activation, primary screen; Q969H0; AlphaScreen FBW7–phospho-cyclin E peptide binding, activator screen; normalized activity (activation), % at 26.1 µM; actives 0.13% (n = 650,000); AID 1259310; in the data active means normalized activity above about 1.9%;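 further: purified mutant Fbw7 with reduced substrate affinity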
GPR151 confirm: confirmation of human GPR151 activators; shares compounds with GPR151 activ; GPR151 PathHunter beta-arrestin cells, luminescence, 90 min; % of EA-reagent control over plate median; activation, % at 11.2 µM; 6,700 tested, under 10 active; AID 1508609;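 active means mean percent activation across replicates above the confirmation screen cutoff of 4.91%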
GPR119 counter: counter-screen for GPR151 activators: effect on human GPR119; shares compounds with GPR151 activ; GPR119 PathHunter beta-arrestin cells, luminescence, 90 min; 0 = compound-well median, 100 = enzyme-acceptor control; activation, % at 11.2 µM; actives 0.3% (n = 6,700);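 active means mean percent activation in the counterscreen above 29.09%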;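 further: counterscreen on off-target GPR119 to flag nonselective hits from the GPR151 activator screen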
* hit, by the source's call; · = no result shown. Shown are actives, neighbours in structure and some others; about 3.5% of the full set was active somewhere.

SMILES	GPR151 activ	TEAD-YAP block	MITF primary	FBW7 activator	GPR151 confirm	GPR119 counter
COc1ccc(-c2noc(CNC(=O)Cc3ccc(OC)c(OC)c3)n2)cc1	5.1*	7	6	1	-1	-15
Cn1c(/C=C/c2ccccc2)c([N+](=O)[O-])c(=O)n(C)c1=O	0	25	-6	0	·	·
c1ccc(CNc2ccnc(-c3ccccc3)n2)cc1	0	-11	-8	0	·	·
O=C(Cc1cccc2c(S(=O)O)cccc12)NC(c1ccccc1)c1ccccc1	6.8*	-20	0	0	-1	-12
COCCCn1c(-c2ccc(C(C)(C)C)cc2)n[nH]c1=S	12*	-10	0	0	0	-12
COc1ccc(CN2CCCC(O)C2)cc1Br (stereo not given)	1	0	18	1	·	·
CCOc1cc(/C=N/N=C2/NC(=O)CS2)ccc1OC(=O)c1ccc(OC)cc1	1	-14	7	0	·	·
O=c1c2c(-c3ccccc3)csc2nc2c3ccccc3c(NCCO)nn12	1	2	9	0	·	·
Nc1ncnc(Nc2ccc(Nc3ccccc3)cc2)c1[N+](=O)[O-]	8.7*	7	23	0	-2	-1
CN(C)c1cccc(Nc2cc(Nc3ccc(N4CCOCC4)cc3)ncn2)c1	5.2*	-9	1	0	0	18
COC(=O)C1=CN(Cc2ccc(F)cc2)C=C(C(=O)OC)C1c1cccc(Cl)c1	-1	5	-8	1	·	·
CCOC(=O)c1cccc(COC(=O)CNS(=O)(=O)c2ccc([N+](=O)[O-])cc2)c1	-1	-12	-9	0	·	·
CCN(CC)S(=O)(=O)c1ccc(C(=O)OCC(=O)c2ccccc2)cc1	1	6	1	0	·	·
O=C(Cc1n[nH]c(=O)c2ccccc12)Nc1ccccn1	5.4*	0	7	0	0	-7
CCC1=C(C(=O)OC)C(c2ccc(F)cc2)n2ncnc2N1 (stereo not given)	1	7	-10	0	·	·
COc1ccc(CNC(=O)CCCn2cccc2)cc1	8.2*	-15	8	0	2	6
COc1ccc(S(=O)(=O)N2CCCCC2)cc1[N+](=O)[O-]	5.0*	4	5	0	0	-3
C=CCN1C(=O)C(CC(=O)Nc2cccc(C(C)=O)c2)SC1=Nc1ccc(OC)cc1 (stereo not given)	5.7*	5	-4	0	0	0
CCN1CCN(S(=O)(=O)c2ccc3c(c2)SC(C)CN3C(C)=O)CC1 (stereo not given)	6.1*	6	-3	0	0	-2
COC(=O)C1=C(C)N(C)C(=O)NC1c1ccc(C(=O)OC)cc1 (stereo not given)	1	2	15	0	·	·
COc1ccc(C)cc1NC(=O)NCc1ccco1	-1	-13	5	0	·	·
CCCN(CCC)C(=O)CSc1nc2nc(C)c(Cc3ccccc3C)c(C)n2n1	5.0*	13	9	0	0	2
CC(=O)c1cccc(OCCCCOc2cccc(C(C)=O)c2)c1	-1	3	-12	0	·	·
COCCn1c(C)cc(C2=NNC(=Nc3ccc(C)cc3)SC2)c1C	0	-3	-5	0	·	·
Cc1ccc2nc(-c3ccc(NC(=O)c4ccc(I)cc4)cc3)oc2c1	-2	-1	-13	0	·	·
SMILES	GPR151 activ	TEAD-YAP block	MITF primary	FBW7 activator	GPR151 confirm	GPR119 counter
CCOc1ccc(CCNC(=O)c2cn(-c3ccc(OC)cc3)c(=O)c3ccccc23)cc1	7.0*	11	-49	0	0	-6
CN(C)c1ccc(C2NC(=S)NC3=C2N2CCC3CC2)cc1 (stereo not given)	0	-10	1	0	·	·
O=C(CCc1nnc(Cc2cccc(C(F)(F)F)c2)o1)NCC1(O)CCCCC1	-1	11	0	0	·	·
O=C(/C=C/c1ccccc1Cl)Nc1ccc2c(c1)C(=O)NC2=O	0	2	16	0	·	·
CCCS(=O)(=O)c1c(S(=O)(=O)CCC)c2ccc(C(C)=O)cn2c1C(=O)c1ccc(F)cc1	0	2	8	0	·	·
O=C(Nc1ccc(Oc2cccc(Oc3ccc(NC(=O)c4ccccc4F)cc3)c2)cc1)c1ccccc1F	18*	-2	12	0	-1	-10
COc1ccc(CNc2ccnc3c(-c4cccc(N(C)C)c4)cnn23)cc1	0	-2	11	1	·	·
O=C(c1c(-c2ccccc2)oc2ccc(O)cc12)N1CCCCC1	4.9*	-4	-6	0	-1	-7
N#C/C(=C\Nc1ccccc1F)c1nc(-c2cc3cc([N+](=O)[O-])ccc3oc2=O)cs1	11*	0	2	0	0	10
O=C(O)CCN1C(=O)/C(=C\c2ccco2)SC1=S	11*	-6	36	0	-1	8
C=Cc1cccc(NC(=O)c2ccc3c(c2)C(=O)N(Cc2ccccc2)C3=O)c1	1	1	13	0	·	·
COc1cccc(NC(=O)c2ccc(-c3ccsc3)nc2N2CCOCC2)c1	9.3*	-10	3	0	1	4
NC(=O)CC1C(=O)N(c2ccc(Cl)cc2)C(=S)N1Cc1cccnc1 (stereo not given)	5.4*	7	7	0	0	3
COc1ccc(NS(=O)(=O)c2ccc(OCC(=O)Nc3ccccc3OC)cc2)cc1	0	2	14	1	·	·
CCCNc1cc(Nc2ncccn2)nc(N)n1	0	-11	-4	0	·	·
Cc1[nH]c2ccccc2c1CCNC(=O)/C(=C/c1ccccc1)NC(=O)c1ccco1	6.0*	0	0	0	0	10
CCOC(=O)N1CCC(NC(=O)C(=O)CC(=O)c2ccc(OC)cc2)CC1	5.4*	13	4	0	0	13
O=C(Cn1cncn1)N/N=C/c1ccc(Br)cc1	3	-3	2	0	·	·
COc1ccc(C2CC(=O)N3CN(Cc4ccccc4)CSC3=C2C#N)cc1 (stereo not given)	5.8*	6	8	0	-1	-12
CCCc1nnc(SCC(=O)Nc2nc(C)c(C)s2)n1CC1CCCO1 (stereo not given)	-1	10	1	1	·	·
CNC(=O)c1cc(S(=O)(=O)N2CCN(c3ccccn3)CC2)cs1	0	·	·	·	·	·
O=C(Cc1cccc2ccccc12)Nc1sc2c(c1C(=O)O)CCC2	2	0	-2	0	·	·
O=C1NN(c2ccc(F)c(Cl)c2)C(=O)/C1=C\c1cccc(I)c1	5.2*	8	7	0	0	9
CN(C)CCNc1nc2c(c(=O)[nH]c(=O)n2C)n1Cc1ccc([N+](=O)[O-])cc1	5.1*	5	9	0	1	6
